Paper PMC7862700, “An all-to-all approach to the identification of sequence-specific readers for epigenetic DNA modifications on cytosine”

Experiments:
Assay in all cases: DAPPL (digital affinity profiling via proximity ligation, sequencing); 10 mM Tris-HCl pH 7.5, 50 mM NaCl, 1 mM DTT, 4% glycerol, room temperature, 30 min; GST-TFs on glutathione beads, 16-mer random dsDNA library, 0.1% formaldehyde crosslink after washing; high values mean tight binding
[1] = target: T1, FEV (Homo sapiens, UniProt Q99581 1-238); conditions: protein: recombinant; tags: N-terminal GST; dsDNA, one strand shown
T1 sequence: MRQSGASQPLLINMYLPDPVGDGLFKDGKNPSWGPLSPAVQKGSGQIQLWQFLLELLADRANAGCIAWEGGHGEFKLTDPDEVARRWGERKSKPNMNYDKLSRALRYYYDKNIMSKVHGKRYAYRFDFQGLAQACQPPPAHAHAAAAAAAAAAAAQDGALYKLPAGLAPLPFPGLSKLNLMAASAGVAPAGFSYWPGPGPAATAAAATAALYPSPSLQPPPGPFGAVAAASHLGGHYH
Procedure, shortened: (§1)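 Binding signal is each hexamer's read frequency for a factor divided by its frequency in the tag-only sample. The factors were GST-fused human transcription factors from yeast, captured on glutathione beads, DNA-barcoded and pooled with that sample. Pools were incubated with 200 nmole of a random double-stranded 16-mer DNA library in Tris/NaCl/DTT/glycerol buffer at room temperature for 30 min, then washed, crosslinked with 0.1% formaldehyde, proximity-ligated with BsaI/T4 ligase (1 h, 37 °C), PCR-amplified and sequenced on an Illumina NextSeq500.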

[2] = target: ETV5 (Homo sapiens, UniProt P41161 1-510); conditions: protein: recombinant; tags: N-terminal GST; dsDNA, one strand shown
Procedure, shortened: as §1

[3] = target: HSF1 (Homo sapiens, UniProt Q00613 1-529); conditions: protein: recombinant; tags: N-terminal GST; chain copies: 3; dsDNA, one strand shown
Procedure, shortened: as §1

[4] = target: T2, SPIC (Homo sapiens, UniProt Q8N5J4 1-248); conditions: protein: recombinant; tags: N-terminal GST; dsDNA, one strand shown
T2 sequence: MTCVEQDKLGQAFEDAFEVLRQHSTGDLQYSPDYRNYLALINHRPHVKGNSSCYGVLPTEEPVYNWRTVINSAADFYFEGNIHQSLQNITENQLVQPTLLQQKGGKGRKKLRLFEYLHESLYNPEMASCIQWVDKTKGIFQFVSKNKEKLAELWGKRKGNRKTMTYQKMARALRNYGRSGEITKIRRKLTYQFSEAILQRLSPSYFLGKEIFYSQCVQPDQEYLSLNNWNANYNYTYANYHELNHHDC
Procedure, shortened: as §1

[5] = target: ELF4 (Homo sapiens, UniProt Q99607 1-663); conditions: protein: recombinant; tags: N-terminal GST; dsDNA, one strand shown
Procedure, shortened: as §1

[6] = target: T3, ELK4 (Homo sapiens, UniProt P28324-2 1-405); conditions: protein: recombinant; tags: N-terminal GST; dsDNA, one strand shown
T3 sequence: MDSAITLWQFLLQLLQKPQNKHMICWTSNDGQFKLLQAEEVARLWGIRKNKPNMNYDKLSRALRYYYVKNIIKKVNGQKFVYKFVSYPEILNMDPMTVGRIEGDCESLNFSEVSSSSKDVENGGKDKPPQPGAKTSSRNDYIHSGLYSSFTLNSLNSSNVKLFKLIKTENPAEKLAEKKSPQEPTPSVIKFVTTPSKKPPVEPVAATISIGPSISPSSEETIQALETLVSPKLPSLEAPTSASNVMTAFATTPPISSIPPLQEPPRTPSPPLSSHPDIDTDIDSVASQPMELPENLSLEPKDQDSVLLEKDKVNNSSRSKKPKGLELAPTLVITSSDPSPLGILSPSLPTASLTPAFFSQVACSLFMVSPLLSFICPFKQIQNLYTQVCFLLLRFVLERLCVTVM
Procedure, shortened: as §1

[7] = target: T4, ETV2 (Homo sapiens, UniProt O00321 1-342); conditions: protein: recombinant; tags: N-terminal GST; dsDNA, one strand shown
T4 sequence: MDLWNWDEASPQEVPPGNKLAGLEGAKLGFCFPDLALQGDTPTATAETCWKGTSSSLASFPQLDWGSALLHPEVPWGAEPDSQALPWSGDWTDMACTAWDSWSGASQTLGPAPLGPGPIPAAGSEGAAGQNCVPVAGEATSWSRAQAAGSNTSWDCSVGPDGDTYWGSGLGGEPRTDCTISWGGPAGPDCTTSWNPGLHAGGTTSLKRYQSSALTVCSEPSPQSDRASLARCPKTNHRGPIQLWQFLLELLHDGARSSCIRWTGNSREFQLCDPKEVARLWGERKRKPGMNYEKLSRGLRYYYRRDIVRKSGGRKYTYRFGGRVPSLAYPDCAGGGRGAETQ
Procedure, shortened: as §1

[8] = target: T5, ELF3 (Homo sapiens, UniProt P78545 1-371); conditions: protein: recombinant; tags: N-terminal GST; dsDNA, one strand shown
T5 sequence: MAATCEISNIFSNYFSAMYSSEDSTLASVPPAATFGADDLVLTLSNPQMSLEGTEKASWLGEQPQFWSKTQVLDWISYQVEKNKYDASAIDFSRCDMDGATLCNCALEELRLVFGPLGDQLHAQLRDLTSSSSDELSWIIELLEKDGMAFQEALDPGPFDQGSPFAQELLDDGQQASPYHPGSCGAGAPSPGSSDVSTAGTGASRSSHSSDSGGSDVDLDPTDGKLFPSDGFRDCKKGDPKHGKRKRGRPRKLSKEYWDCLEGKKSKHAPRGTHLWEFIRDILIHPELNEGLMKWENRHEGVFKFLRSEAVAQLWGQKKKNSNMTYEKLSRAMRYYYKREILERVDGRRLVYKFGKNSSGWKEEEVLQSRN
Procedure, shortened: as §1

[9] = target: CRX (Homo sapiens, UniProt O43186 1-299); conditions: protein: recombinant; tags: N-terminal GST; dsDNA, one strand shown
Procedure, shortened: as §1

[10] = target: ETV1 (Homo sapiens, UniProt P50549 1-477); conditions: protein: recombinant; tags: N-terminal GST; dsDNA, one strand shown
Procedure, shortened: as §1

[11] = target: T6, ERF (Homo sapiens, UniProt P50548 1-548); conditions: protein: recombinant; tags: N-terminal GST; dsDNA, one strand shown
T6 sequence: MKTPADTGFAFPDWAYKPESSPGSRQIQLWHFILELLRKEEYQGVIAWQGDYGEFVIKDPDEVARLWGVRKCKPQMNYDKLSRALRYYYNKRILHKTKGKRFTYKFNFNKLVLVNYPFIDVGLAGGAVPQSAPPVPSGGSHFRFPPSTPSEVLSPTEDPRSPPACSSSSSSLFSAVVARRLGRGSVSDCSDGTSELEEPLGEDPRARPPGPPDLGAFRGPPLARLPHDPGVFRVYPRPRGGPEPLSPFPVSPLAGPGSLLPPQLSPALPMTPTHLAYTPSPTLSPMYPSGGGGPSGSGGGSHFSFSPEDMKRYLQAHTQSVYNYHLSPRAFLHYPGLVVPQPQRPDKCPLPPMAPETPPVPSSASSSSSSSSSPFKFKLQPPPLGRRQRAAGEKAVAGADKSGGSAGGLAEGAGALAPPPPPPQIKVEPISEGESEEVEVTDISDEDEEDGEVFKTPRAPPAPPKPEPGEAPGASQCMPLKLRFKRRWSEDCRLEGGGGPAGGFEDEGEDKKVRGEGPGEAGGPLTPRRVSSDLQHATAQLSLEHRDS
Procedure, shortened: as §1

[12] = target: T7, ETV3L (Homo sapiens, UniProt Q6ZN32 1-361); conditions: protein: recombinant; tags: N-terminal GST; dsDNA, one strand shown
T7 sequence: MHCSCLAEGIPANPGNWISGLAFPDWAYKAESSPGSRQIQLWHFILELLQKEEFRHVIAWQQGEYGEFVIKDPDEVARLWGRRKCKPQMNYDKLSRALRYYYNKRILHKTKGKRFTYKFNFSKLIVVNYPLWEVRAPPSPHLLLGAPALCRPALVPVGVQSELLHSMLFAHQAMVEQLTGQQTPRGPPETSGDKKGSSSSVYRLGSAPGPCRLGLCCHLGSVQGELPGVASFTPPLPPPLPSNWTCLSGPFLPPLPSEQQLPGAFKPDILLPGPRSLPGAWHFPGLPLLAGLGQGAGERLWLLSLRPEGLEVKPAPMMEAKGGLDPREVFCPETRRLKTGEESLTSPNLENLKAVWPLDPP
Procedure, shortened: as §1

[13] = target: T8, ETS2 (Homo sapiens, UniProt P15036 1-469); conditions: protein: recombinant; tags: N-terminal GST; dsDNA, one strand shown
T8 sequence: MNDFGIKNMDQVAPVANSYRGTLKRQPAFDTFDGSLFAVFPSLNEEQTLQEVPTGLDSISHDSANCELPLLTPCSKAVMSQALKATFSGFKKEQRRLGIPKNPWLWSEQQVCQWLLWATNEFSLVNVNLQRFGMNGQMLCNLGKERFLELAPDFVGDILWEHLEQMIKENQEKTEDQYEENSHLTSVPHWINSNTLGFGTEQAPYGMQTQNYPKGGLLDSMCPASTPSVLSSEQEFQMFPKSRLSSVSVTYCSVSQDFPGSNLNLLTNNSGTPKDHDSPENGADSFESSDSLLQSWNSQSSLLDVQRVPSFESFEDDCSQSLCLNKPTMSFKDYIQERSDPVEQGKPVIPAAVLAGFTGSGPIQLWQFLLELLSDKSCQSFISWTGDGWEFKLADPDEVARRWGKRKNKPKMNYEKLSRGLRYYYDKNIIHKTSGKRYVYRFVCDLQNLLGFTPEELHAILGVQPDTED
Procedure, shortened: as §1

[14] = target: T9, SPDEF (Homo sapiens, UniProt O95238 1-335); conditions: protein: recombinant; tags: N-terminal GST; dsDNA, one strand shown
T9 sequence: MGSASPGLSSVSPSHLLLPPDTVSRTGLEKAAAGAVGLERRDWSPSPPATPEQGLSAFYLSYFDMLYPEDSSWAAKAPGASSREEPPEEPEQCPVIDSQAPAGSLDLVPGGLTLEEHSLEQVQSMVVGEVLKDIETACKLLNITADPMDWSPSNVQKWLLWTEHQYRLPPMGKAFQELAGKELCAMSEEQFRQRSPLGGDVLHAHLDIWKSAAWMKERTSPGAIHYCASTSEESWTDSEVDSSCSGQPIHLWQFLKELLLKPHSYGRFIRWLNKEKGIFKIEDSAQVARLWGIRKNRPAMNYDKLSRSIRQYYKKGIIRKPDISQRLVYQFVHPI
Procedure, shortened: as §1

[15] = target: T10, ETV7 (Homo sapiens, UniProt Q9Y603 1-341); conditions: protein: recombinant; tags: N-terminal GST; dsDNA, one strand shown
T10 sequence: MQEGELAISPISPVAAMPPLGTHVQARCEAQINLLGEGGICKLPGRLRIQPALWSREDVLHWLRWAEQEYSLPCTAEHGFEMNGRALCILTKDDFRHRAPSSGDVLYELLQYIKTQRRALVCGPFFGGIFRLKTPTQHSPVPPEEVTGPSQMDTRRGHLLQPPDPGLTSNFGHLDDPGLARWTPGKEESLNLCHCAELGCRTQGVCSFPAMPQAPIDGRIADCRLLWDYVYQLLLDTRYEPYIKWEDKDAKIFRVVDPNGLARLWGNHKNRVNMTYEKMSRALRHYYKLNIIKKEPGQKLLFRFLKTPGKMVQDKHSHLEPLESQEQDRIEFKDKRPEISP
Procedure, shortened: as §1

[16] = target: T11, ELF5 (Homo sapiens, UniProt Q9UKW6-2 1-255); conditions: protein: recombinant; tags: N-terminal GST; dsDNA, one strand shown
T11 sequence: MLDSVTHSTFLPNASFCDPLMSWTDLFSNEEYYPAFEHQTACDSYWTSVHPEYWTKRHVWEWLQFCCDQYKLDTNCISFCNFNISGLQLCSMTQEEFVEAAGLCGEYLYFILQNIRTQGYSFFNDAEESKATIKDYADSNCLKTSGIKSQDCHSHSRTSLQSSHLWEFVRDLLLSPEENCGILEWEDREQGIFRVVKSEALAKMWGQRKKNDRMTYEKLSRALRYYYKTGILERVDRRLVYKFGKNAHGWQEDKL
Procedure, shortened: as §1

[17] = target: T12, ETV3 (Homo sapiens, UniProt P41162-2 1-143); conditions: protein: recombinant; tags: N-terminal GST; dsDNA, one strand shown
T12 sequence: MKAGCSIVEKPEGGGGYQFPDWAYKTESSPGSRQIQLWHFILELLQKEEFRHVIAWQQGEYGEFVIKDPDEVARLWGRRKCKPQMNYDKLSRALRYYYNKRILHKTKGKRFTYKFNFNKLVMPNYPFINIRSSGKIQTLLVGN
Procedure, shortened: as §1

[18] = target: ETV6 (Homo sapiens, UniProt P41212 1-452); conditions: protein: recombinant; tags: N-terminal GST; dsDNA, one strand shown
Procedure, shortened: as §1

Sequence of ETV1 (P50549 whole entry): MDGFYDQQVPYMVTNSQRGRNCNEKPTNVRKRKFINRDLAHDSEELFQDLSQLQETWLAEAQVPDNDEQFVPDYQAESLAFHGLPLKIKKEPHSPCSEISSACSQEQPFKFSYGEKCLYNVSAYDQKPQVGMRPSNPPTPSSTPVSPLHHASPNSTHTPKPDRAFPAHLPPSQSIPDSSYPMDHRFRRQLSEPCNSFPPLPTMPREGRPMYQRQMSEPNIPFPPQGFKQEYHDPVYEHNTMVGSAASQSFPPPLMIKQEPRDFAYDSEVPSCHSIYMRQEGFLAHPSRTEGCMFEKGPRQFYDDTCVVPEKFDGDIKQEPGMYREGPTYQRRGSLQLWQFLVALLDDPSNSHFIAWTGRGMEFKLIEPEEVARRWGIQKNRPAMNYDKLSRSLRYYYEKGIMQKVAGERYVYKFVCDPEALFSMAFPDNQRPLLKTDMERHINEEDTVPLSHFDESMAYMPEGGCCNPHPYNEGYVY
Sequence of ETV6 (P41212 whole entry): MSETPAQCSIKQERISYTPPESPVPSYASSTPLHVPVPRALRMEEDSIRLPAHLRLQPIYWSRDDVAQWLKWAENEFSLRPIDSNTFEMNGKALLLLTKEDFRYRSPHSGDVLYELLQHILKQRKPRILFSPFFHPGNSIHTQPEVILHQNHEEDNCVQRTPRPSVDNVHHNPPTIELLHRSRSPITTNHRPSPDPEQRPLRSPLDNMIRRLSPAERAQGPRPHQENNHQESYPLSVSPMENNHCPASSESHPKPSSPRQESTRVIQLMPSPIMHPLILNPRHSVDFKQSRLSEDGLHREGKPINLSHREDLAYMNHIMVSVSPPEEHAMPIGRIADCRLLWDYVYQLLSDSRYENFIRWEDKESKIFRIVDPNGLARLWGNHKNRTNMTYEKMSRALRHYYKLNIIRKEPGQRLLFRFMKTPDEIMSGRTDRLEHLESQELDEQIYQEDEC
Sequence of HSF1 (Q00613 whole entry): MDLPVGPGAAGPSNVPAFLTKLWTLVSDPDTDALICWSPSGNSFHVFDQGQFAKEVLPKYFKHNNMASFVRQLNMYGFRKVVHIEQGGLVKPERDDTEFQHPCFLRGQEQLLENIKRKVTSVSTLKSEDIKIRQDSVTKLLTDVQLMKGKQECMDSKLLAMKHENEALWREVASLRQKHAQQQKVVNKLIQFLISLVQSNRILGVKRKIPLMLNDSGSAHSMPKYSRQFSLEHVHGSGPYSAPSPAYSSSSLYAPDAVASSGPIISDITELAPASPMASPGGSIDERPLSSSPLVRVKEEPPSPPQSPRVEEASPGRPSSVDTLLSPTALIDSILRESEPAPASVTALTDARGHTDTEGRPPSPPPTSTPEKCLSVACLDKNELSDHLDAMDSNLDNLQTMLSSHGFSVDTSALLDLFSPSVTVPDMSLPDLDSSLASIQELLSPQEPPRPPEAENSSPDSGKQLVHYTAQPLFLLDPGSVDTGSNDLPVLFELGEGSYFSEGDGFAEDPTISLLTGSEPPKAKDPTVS
Sequence of ETV5 (P41161 whole entry): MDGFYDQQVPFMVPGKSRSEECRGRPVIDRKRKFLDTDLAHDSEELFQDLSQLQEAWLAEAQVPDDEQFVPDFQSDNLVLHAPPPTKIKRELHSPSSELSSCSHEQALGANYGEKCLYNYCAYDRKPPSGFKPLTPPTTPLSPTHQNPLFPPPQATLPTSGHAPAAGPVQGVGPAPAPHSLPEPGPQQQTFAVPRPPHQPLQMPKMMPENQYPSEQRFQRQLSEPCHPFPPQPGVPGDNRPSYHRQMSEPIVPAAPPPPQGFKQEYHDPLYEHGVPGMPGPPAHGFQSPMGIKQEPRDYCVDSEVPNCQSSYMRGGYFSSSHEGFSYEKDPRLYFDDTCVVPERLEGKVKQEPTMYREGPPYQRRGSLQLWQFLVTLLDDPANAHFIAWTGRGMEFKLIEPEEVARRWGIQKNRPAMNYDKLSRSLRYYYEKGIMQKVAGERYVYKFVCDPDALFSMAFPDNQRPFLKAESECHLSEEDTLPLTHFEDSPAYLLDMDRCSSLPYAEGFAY
Sequence of ELF4 (Q99607 whole entry): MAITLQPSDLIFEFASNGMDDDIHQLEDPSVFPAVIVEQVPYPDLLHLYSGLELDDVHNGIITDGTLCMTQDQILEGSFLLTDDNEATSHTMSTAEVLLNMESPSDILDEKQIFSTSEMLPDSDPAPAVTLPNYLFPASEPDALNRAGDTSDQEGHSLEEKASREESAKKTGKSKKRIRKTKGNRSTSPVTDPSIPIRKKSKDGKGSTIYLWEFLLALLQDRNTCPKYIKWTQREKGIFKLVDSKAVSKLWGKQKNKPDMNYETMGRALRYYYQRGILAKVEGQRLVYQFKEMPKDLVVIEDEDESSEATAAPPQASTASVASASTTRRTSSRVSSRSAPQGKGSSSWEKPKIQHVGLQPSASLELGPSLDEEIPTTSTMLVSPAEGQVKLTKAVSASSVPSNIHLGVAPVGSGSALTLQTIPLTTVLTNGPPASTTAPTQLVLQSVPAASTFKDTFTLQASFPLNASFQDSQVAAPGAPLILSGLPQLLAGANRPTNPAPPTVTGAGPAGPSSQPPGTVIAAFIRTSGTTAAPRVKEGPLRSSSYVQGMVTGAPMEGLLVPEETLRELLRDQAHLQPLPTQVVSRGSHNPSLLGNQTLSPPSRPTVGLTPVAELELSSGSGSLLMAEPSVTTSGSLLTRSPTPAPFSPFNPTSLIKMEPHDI
Sequence of CRX (O43186 whole entry): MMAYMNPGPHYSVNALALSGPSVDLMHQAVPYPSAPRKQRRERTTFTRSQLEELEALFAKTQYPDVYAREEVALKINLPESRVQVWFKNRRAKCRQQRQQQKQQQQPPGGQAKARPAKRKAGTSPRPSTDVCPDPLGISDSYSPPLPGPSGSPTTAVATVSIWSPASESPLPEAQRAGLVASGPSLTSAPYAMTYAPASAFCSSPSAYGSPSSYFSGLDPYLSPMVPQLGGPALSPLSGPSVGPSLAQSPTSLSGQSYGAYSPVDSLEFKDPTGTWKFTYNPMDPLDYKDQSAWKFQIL

For AACCAA, the binding signal [1] was 1.19 fold enrichment (6-mer frequency, TF over GST control), the binding signal [2] was 1.21 fold enrichment (6-mer frequency, TF over GST control) and the binding signal [3] was 1.08 fold enrichment (6-mer frequency, TF over GST control). For the same sequence, the binding signal [4] was 1.1 fold enrichment (6-mer frequency, TF over GST control), the binding signal [5] was 1.33 fold enrichment (6-mer frequency, TF over GST control) and the binding signal [6] was 1.05 fold enrichment (6-mer frequency, TF over GST control). For the same sequence, the binding signal [7] was 1.21 fold enrichment (6-mer frequency, TF over GST control), the binding signal [8] was 1.32 fold enrichment (6-mer frequency, TF over GST control) and the binding signal [9] was 1.09 fold enrichment (6-mer frequency, TF over GST control). For the same sequence, the binding signal [10] was 1.2 fold enrichment (6-mer frequency, TF over GST control), the binding signal [11] was 1.25 fold enrichment (6-mer frequency, TF over GST control) and the binding signal [12] was 1.15 fold enrichment (6-mer frequency, TF over GST control). For the same sequence, the binding signal [13] was 1.23 fold enrichment (6-mer frequency, TF over GST control), the binding signal [14] was 1.21 fold enrichment (6-mer frequency, TF over GST control) and the binding signal [15] was 1.2 fold enrichment (6-mer frequency, TF over GST control). For the same sequence, the binding signal [16] was 1.16 fold enrichment (6-mer frequency, TF over GST control), the binding signal [17] was 1.18 fold enrichment (6-mer frequency, TF over GST control) and the binding signal [18] was 1.29 fold enrichment (6-mer frequency, TF over GST control).
